Reference: PubChem BioAssay (EPA / NIEHS)
Calls of active or inactive are those of the source. Rule for the calls: active = hit-call score of the fitted dose curve at least 0.9, where 1 is the maximum; inactive = score below 0.9.

Tests used:
[1] = ATG_ISRE_CIS: Attagene CIS-FACTORIAL HepG2 Assay for human Interferon Regulatory Factor 1 (IRF1) binding to an Interferon-Stimulated Response Element (ISRE) (AID 2282948); settings: HepG2 ISRE cis-reporter (Attagene), mRNA transcription readout; actives raise or lower the signal
Summary of the method: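 Read-out: fluorescent RT-PCR products resolved by capillary electrophoresis, reporting endogenous transcription factor activity via ISRE-driven reporter mRNA in transfected HepG2 cells dosed for 24 h; gain or loss fitted relative to DMSO.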

[2] = ATG_M_32_CIS: Attagene CIS-FACTORIAL HepG2 Assay for M32 Transcription Factor (Internal Marker) (AID 2282949); settings: HepG2 Attagene cis-factorial M32 reporter, mRNA; actives raise or lower the signal;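 note: background control marker of the multiplexed CIS panel rather than a real target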
Summary of the method: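 HepG2 human liver cells transiently transfected with cis-promoter-driven multiple reporter transcription units, dosed 24 h. Reporter mRNA quantified by RT-PCR, FAM-labelled primer extension, HpaI digest and capillary electrophoresis; bidirectional fit versus DMSO baseline.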

[3] = ATG_M_06_CIS: Attagene CIS-FACTORIAL HepG2 Assay for M06 Transcription Factor (Internal Marker) (AID 2282950); settings: HepG2 Attagene CIS-FACTORIAL M06 internal marker reporter; actives raise or lower the signal
Summary of the method: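 Serves as a background control readout. Transfected HepG2 exposed to compounds for 24 h, then reporter transcripts quantified by fluorescent RT-PCR and capillary electrophoresis. Both directions fitted against DMSO baseline.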

[4] = biological target: Hypoxia-inducible factor 1-alpha (Homo sapiens) (UniProt Q16665); assay: ATG_HIF1a_CIS: Attagene CIS-FACTORIAL HepG2 Assay for human Hypoxia Inducible Factor 1 (HIF1A) (AID 2282951); settings: HepG2 Attagene cis-factorial HIF1a reporter transcription; actives raise or lower the signal
Summary of the method: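 Dosed 24 h, transfected HepG2 cells yielded total RNA whose reporter transcripts were RT-PCR-amplified and sized by capillary electrophoresis using fluorescent labelling; DMSO defined baseline, with gain and loss of signal both fitted.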

[5] = biological target: Hepatocyte nuclear factor 6 (Homo sapiens) (UniProt Q9UBC0); assay: ATG_HNF6_CIS: Attagene CIS-FACTORIAL HepG2 Assay for human Hepatocyte Nuclear Factor 6 (HNF6) (AID 2282952); settings: HepG2 Attagene cis-factorial HNF6 reporter transcription; actives raise or lower the signal
Summary of the method: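 Activity values derive from bidirectional fitting against DMSO of reporter mRNA levels, measured by capillary electrophoresis of labelled RT-PCR products from HepG2 cells exposed 24 h.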

[6] = biological target: Heat shock factor protein 1 (Homo sapiens) (UniProt Q00613); assay: ATG_HSE_CIS: Attagene CIS-FACTORIAL HepG2 Assay for human Heat Shock Transcription Factor 1 (HSE) (AID 2282953); settings: HepG2 HSE cis-reporter, Attagene RNA transcription; actives raise or lower the signal
Summary of the method: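 Endogenous transcription factor activity in transiently transfected HepG2, read as reporter mRNA by RT-PCR with fluorescent capillary electrophoresis after 24 h. Gain or loss of signal fitted versus DMSO baseline.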

[7] = ATG_MRE_CIS: Attagene CIS-FACTORIAL HepG2 Assay for human Metal Responsive Element (MRE) (AID 2282954); settings: HepG2 MRE cis-reporter transcription, Attagene multiplex; actives raise or lower the signal
Summary of the method: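 Measured here is mRNA induction from an MRE cis-element reporter in HepG2 after 24 h, quantified by fluorescence of labelled RT-PCR products on capillary electrophoresis; gain- and loss-of-signal fits use DMSO as baseline.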

[8] = ATG_PBREM_CIS: Attagene CIS-FACTORIAL HepG2 Assay for human Phenobarbital-responsive Enhancer Module (PBREM) (AID 2282955); settings: HepG2 PBREM cis-reporter, Attagene multiplexed transcription; actives raise or lower the signal
Summary of the method: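 Transfected liver-derived HepG2 cells exposed 24 h; PBREM reporter transcript quantified via RT-PCR and capillary electrophoresis, with activity in either direction referenced to DMSO.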

[9] = biological target: Paired box protein Pax-6 (Homo sapiens) (UniProt P26367); assay: ATG_Pax6_CIS: Attagene CIS-FACTORIAL HepG2 Assay for human Paired Box 6 (PAX6) (AID 2282956); settings: HepG2 CIS-FACTORIAL PAX6 reporter transcription, RNA readout; actives raise or lower the signal
Summary of the method: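 Readout: reporter transcript fluorescence after RT-PCR and capillary electrophoresis. Cells: HepG2, transiently transfected with cis-regulated MRTUs. Exposure 24 h. Gain or loss of signal fitted bidirectionally relative to DMSO.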

[10] = ATG_PXRE_CIS: Attagene CIS-FACTORIAL HepG2 Assay for human Pregnane X Receptor Element (PXRE) (AID 2282957); settings: HepG2 Attagene CIS-FACTORIAL PXRE reporter, mRNA; actives raise or lower the signal
Summary of the method: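 Fluorescent capillary electrophoresis of amplified reporter cDNA gave the signal, collected 24 h after dosing HepG2 cells that held transfected cis-element reporter constructs.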

[11] = ATG_PPRE_CIS: Attagene CIS-FACTORIAL HepG2 Assay for human Peroxisome Proliferator-activated Response Element (PPRE) (AID 2282958); settings: HepG2 PPRE cis-element reporter, Attagene transcription factor profiling; actives raise or lower the signal
Summary of the method: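 Measured endpoint: PPRE-controlled reporter mRNA, detected by RT-PCR and capillary electrophoresis fluorescence, from transiently transfected HepG2 cells 24 h after dosing. Curves fitted in both directions using DMSO baseline.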

[12] = ATG_RORE_CIS: Attagene CIS-FACTORIAL HepG2 Assay for human RAR-related Orphan Receptor Element (RORE) (AID 2282959); settings: HepG2 Attagene cis-factorial RORE reporter, mRNA; actives raise or lower the signal
Summary of the method: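 Transiently transfected HepG2 reporter cells were treated 24 h. Reporter transcripts were detected by RT-PCR and capillary electrophoresis, with bidirectional fitting against DMSO.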

[13] = ATG_Sox_CIS: Attagene CIS-FACTORIAL HepG2 Assay for human SRY-box transcription factor (SOX) (AID 2282960); settings: HepG2 Attagene cis-factorial SOX reporter, mRNA; actives raise or lower the signal
Summary of the method: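 Gain- or loss-of-signal endpoint, fitted bidirectionally with DMSO as negative control. Based on reporter mRNA from transfected HepG2 cells harvested 24 h post-treatment and quantified via RT-PCR and capillary electrophoresis.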

[14] = biological target: Transcription factor Sp1 (Homo sapiens) (UniProt P08047); assay: ATG_Sp1_CIS: Attagene CIS-FACTORIAL HepG2 Assay for human Specificity Protein 1 (Sp1) (AID 2282961); settings: HepG2 Sp1 cis-reporter transcription, actives raise or lower the signal
Summary of the method: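 Endpoint reflects endogenous Sp1 transcriptional activity, not an exogenous fusion protein: HepG2 cells with transfected cis-regulated reporters, 24 h dosing, RT-PCR/capillary electrophoresis mRNA read-out, DMSO-normalised bidirectional fit.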

[15] = ATG_SREBP_CIS: Attagene CIS-FACTORIAL HepG2 Assay for human Sterol Regulatory Element Binding (SREBP) (AID 2282962); settings: HepG2 Attagene cis-factorial SREBP reporter, mRNA; actives raise or lower the signal
Summary of the method: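 Readout: fluorescent reporter-transcript peaks resolved by capillary electrophoresis after RT-PCR. Cells were human HepG2 carrying transfected cis-promoter reporter constructs, dosed for 24 h. Gain or loss of signal was fitted against DMSO controls.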

[16] = biological target: Signal transducer and activator of transcription 3 (Homo sapiens) (UniProt P40763); assay: ATG_STAT3_CIS: Attagene CIS-FACTORIAL HepG2 Assay for human Signal Transducer and Activator of Transcription 3 (STAT3) (AID 2282963); settings: HepG2, Attagene cis-factorial STAT3 reporter transcription; actives raise or lower the signal
Summary of the method: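 Fluorescence intensity of 6-FAM-labelled reporter fragments, separated by capillary electrophoresis after RT-PCR, gave the signal. Cells were HepG2 transfected with cis-element reporter units and treated 24 h; fitting was bidirectional relative to DMSO.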

[17] = ATG_TA_CIS: Attagene CIS-FACTORIAL HepG2 Assay for human TA Basal Promoter (AID 2282964); settings: HepG2 Attagene CIS-factorial TA basal promoter reporter; actives raise or lower the signal
Summary of the method: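 Background-control readout: TA basal promoter reporter mRNA, fitted in both directions relative to DMSO. Measured by RT-PCR and capillary electrophoresis 24 hours after treating HepG2 human liver cells transiently carrying multiplexed cis-regulated reporter constructs.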

[18] = ATG_TCF_b_cat_CIS: Attagene CIS-FACTORIAL HepG2 Assay for human T-Cell-Factor with beta-catenin (TCF/b-cat) (AID 2282965); settings: HepG2 TCF/beta-catenin cis-reporter transcription, actives raise or lower the signal
Summary of the method: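 HepG2 cells transiently transfected with cis-promoter-driven multiplexed reporter units; reporter mRNA measured 24 h after dosing by RT-PCR, FAM labelling, HpaI digestion and capillary electrophoresis. Bidirectional fitting relative to DMSO baseline.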

[19] = ATG_GRE_CIS: Attagene CIS-FACTORIAL HepG2 Assay for human Glucocorticoid Response Elements (GRE) (AID 2282947); settings: HepG2 GRE cis-reporter, Attagene multiplex mRNA; actives raise or lower the signal
Summary of the method: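 Fluorescence intensity of reporter-specific cDNA fragments, separated by capillary electrophoresis, provides the signal. Constructs carry cis-regulating promoters in transiently transfected HepG2 liver cells; 24 h incubation; fitting is bidirectional against DMSO.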

Measured: AC50

Paired box protein Pax-6 (Homo sapiens), sequence (P26367 whole entry, looked up): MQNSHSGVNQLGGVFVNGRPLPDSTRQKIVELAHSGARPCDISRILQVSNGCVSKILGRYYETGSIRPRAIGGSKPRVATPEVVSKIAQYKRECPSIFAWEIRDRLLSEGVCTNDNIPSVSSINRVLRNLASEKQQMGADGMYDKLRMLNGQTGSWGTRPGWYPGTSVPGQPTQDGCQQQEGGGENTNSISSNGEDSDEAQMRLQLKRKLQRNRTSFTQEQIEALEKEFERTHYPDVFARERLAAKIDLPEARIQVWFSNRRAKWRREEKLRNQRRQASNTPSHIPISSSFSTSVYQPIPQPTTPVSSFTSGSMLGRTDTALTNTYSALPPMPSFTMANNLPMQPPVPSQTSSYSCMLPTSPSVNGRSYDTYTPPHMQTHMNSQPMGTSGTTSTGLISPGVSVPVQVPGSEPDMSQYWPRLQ
Signal transducer and activator of transcription 3 (Homo sapiens), sequence (P40763 whole entry, looked up, the tested form may be a part): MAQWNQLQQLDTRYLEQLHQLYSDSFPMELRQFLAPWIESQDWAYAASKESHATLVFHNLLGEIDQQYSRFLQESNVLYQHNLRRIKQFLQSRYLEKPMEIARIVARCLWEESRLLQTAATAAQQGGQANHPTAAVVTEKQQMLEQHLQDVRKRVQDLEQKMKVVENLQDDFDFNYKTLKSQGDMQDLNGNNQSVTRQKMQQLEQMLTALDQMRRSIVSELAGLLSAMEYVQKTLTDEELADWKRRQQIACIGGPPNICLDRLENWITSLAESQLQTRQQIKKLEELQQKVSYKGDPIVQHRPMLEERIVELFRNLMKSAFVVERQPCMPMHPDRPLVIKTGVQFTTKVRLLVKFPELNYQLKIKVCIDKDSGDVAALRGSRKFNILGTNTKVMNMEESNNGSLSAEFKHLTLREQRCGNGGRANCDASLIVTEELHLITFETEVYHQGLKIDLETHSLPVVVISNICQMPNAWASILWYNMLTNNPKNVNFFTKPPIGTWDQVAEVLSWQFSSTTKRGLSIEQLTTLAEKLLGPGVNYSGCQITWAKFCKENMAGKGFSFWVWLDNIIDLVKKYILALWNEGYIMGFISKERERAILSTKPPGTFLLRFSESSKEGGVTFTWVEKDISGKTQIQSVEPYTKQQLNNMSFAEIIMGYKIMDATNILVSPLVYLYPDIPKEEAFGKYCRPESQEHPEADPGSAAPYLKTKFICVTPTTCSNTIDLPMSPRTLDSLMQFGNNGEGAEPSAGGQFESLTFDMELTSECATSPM
Hypoxia-inducible factor 1-alpha (Homo sapiens), sequence (Q16665 whole entry, looked up): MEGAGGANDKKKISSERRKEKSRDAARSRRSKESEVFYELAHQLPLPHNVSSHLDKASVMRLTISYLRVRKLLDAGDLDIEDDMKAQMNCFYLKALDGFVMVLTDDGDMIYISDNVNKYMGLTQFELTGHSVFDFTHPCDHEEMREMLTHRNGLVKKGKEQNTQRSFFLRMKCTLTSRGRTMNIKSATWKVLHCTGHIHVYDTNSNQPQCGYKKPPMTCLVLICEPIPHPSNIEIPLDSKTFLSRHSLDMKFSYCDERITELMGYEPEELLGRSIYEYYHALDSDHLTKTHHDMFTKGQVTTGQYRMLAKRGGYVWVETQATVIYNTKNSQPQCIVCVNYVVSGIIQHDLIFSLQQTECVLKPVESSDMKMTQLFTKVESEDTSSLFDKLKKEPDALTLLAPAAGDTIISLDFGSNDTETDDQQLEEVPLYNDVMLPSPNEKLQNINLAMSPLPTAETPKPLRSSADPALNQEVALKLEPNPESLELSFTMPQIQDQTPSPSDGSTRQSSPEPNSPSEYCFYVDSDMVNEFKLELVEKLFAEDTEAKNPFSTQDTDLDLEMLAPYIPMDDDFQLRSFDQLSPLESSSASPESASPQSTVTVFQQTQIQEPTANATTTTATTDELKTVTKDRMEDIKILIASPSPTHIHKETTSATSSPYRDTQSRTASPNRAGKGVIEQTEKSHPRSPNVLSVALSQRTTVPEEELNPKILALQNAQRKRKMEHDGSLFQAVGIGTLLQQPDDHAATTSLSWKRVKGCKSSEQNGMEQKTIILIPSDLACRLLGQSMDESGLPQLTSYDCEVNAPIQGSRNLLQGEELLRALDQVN
Heat shock factor protein 1 (Homo sapiens), sequence (Q00613 whole entry, looked up): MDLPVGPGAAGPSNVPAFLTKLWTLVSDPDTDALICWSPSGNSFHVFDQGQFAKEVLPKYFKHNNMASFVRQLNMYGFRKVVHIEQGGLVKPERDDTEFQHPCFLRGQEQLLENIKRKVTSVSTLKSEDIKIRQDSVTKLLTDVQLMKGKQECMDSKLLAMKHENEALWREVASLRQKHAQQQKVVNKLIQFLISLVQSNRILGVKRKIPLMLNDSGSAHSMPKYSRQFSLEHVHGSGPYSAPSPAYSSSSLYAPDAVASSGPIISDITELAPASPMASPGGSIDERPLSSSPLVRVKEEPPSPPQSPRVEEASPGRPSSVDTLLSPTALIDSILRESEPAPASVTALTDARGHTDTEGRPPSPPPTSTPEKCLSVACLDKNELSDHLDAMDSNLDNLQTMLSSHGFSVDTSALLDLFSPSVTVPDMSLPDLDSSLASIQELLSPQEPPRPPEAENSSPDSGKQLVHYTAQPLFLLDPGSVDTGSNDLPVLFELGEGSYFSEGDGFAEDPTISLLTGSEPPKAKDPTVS
Hepatocyte nuclear factor 6 (Homo sapiens), sequence (Q9UBC0 whole entry, looked up): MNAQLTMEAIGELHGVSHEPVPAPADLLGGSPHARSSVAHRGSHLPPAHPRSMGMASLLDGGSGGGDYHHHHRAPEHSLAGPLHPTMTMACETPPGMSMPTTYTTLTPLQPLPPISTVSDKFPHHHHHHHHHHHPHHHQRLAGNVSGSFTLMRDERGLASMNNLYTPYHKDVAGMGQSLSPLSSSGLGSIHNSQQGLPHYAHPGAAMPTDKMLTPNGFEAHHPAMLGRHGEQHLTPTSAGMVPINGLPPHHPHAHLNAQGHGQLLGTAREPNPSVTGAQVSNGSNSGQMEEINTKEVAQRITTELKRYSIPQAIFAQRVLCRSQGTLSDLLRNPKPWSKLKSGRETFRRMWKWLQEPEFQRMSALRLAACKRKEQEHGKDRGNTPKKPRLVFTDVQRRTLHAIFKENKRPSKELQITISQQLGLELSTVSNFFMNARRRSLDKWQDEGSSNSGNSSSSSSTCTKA
Transcription factor Sp1 (Homo sapiens), sequence (P08047 whole entry, looked up, the tested form may be a part): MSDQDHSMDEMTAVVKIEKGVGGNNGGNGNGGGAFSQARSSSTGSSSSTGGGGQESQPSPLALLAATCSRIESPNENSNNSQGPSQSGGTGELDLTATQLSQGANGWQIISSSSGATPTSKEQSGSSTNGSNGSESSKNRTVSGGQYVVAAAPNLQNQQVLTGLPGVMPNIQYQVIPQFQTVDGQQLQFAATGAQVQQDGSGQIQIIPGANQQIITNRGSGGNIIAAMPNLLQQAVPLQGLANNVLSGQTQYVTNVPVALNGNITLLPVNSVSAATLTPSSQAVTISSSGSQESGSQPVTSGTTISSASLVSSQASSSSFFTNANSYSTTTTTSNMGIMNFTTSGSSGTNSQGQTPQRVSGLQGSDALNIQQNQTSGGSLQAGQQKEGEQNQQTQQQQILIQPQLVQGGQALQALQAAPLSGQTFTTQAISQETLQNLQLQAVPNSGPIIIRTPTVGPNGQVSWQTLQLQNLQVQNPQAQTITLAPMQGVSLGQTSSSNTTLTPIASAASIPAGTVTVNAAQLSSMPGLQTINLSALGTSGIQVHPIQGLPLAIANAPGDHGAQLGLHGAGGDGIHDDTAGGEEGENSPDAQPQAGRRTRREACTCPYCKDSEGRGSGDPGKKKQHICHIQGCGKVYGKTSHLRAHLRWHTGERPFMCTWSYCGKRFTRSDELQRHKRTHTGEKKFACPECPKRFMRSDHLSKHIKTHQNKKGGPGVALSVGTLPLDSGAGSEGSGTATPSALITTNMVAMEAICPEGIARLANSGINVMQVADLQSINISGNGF

CCCCCOC(=O)CCC
inactive: [1] | [2] | [3] | [4] | [5] | [6] | [7] | [8] | [9] | [10] | [11] | [12] | [13] | [14] | [15] | [16] | [17] | [18]

O=c1cc(-c2ccccc2)oc2cc(O)cc(O)c12
inactive: [19] | [1] | [2] | [3] | [6] | [7] | [8] | [9] | [10] | [13] | [14] | [15] | [16] | [17] | [18]
active: [11] 4.28 µM

O=C(Cl)c1cccc(C(=O)Cl)c1
active: [10] 27.5 µM
inactive: [19] | [1] | [3] | [4] | [5] | [6] | [7] | [9] | [11] | [13] | [14] | [15] | [17] | [18]

CCCC(=O)OCCC(C)CCC=C(C)C (centres undefined)
active: [5] 180 µM | [10] 56.1 µM
inactive: [1] | [2] | [3] | [4] | [6] | [7] | [8] | [9] | [11] | [12] | [13] | [14] | [15] | [16] | [17] | [18]

CCCC1CCC(=O)O1 (centres undefined)
inactive: [1] | [2] | [3] | [4] | [5] | [6] | [7] | [8] | [9] | [10] | [11] | [12] | [13] | [14] | [15] | [16] | [17] | [18]

NC(N)=NC(=O)c1nc(Cl)c(N)nc1N
active: [1] 157 µM
inactive: [19] | [2] | [3] | [5] | [6] | [7] | [8] | [9] | [10] | [12] | [13] | [14] | [15] | [16] | [17] | [18]

COCCCOc1ccnc(CS(=O)c2nc3ccccc3[nH]2)c1C (centres undefined)
inactive: [19] | [1] | [3] | [4] | [5] | [8] | [9] | [12] | [13] | [14] | [15] | [16] | [17] | [18]
active: [6] 152 µM | [7] 106 µM | [10] 6.74 µM

NCCNCCN
inactive: [1] | [2] | [3] | [4] | [5] | [6] | [7] | [8] | [9] | [10] | [11] | [12] | [13] | [14] | [15] | [16] | [17] | [18]

CCn1c2ccccc2c2cc(N)ccc21
active: [8] 37 µM | [10] 3.35 µM | [11] 100 µM | [12] 67.9 µM | [15] 27.3 µM
inactive: [1] | [2] | [3] | [4] | [5] | [6] | [7] | [9] | [13] | [14] | [16] | [17] | [18]

O=C(O)CCCCC1CCSS1 (centres undefined)
inactive: [19] | [1] | [2] | [3] | [7] | [9] | [10] | [11] | [12] | [13] | [14] | [15] | [16] | [17] | [18]

CCN(CC)c1ccc(C(=C2C=CC(=[N+](CC)CC)C=C2)c2ccc(S(=O)(=O)O)cc2S(=O)(=O)[O-])cc1
active: [10] 63.4 µM
inactive: [19] | [1] | [3] | [4] | [5] | [6] | [7] | [9] | [12] | [13] | [14] | [15] | [16] | [17] | [18]

Nc1cccc(S(=O)(=O)c2cccc(N)c2)c1
inactive: [19] | [1] | [3] | [4] | [5] | [6] | [7] | [8] | [9] | [10] | [11] | [13] | [14] | [15] | [16] | [17] | [18]

O=C(O)c1ccc(C(=O)O)cc1
inactive: [1] | [2] | [3] | [4] | [5] | [6] | [7] | [8] | [9] | [10] | [11] | [12] | [13] | [14] | [15] | [16] | [17] | [18]

CC1=CCC(O)(C(C)C)CC1 (centres undefined)
inactive: [19] | [1] | [2] | [3] | [5] | [6] | [7] | [8] | [9] | [11] | [12] | [13] | [14] | [15] | [16] | [17] | [18]
active: [10] 39.1 µM
